# Data from the supplement of paper PMC12494721.
# Structures can show the parent of a compound that is named as a salt.
# Experiments:
# Conditions in all cases: incubation time: 27 h, anaerobic, 37 °C;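 for the amine columns active = adjusted P below 0.05 in both replicates with a change the same way and a mean fold change under 0.8 or over 1.25; inactive = the rest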
# [1] = system: Clostridium sporogenes DSM 1664; experiment: growth (OD595) fold change vs plate DMSO controls (fold change (ratio)); higher = more growth
# How it was run: (§1)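 The measure reported is growth, taken as fold change against the median of DMSO controls on the same plate. Anaerobic mGAM cultures in 96-well plates (27 h, 37 °C) were read at 595 nm, blank-subtracted, corrected for compound background using 20 µM compound solutions in water, and multiplied by a calibration factor of 5 to give OD. Any fold change above 1.5 became NA, and 2 biological replicates were averaged.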
# Escherichia coli IAI1 [2] = experiment: as above
# How it was run: as §1
# [3] = system: Klebsiella aerogenes DSM 30053; experiment: as above
# How it was run: as §1
# [4] = system: Ruminococcus gnavus DSM 108212; experiment: as above
# How it was run: as §1
# [5] = system: Klebsiella aerogenes DSM 30053; experiment: fold change of Histamine concentration vs plate DMSO controls (fold change (ratio)); higher = more amine produced, active = hit call of the paper (significant change in both replicates, either direction)
# How it was run: (§2)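 Using LC–triple-quadrupole MS with dynamic MRM, amines were quantified against external calibration curves and corrected for drift within each batch. Samples were whole anaerobic mGAM cultures of four gut strains, grown 27 h at 37 °C from OD 0.1 before 1:1 dilution, extracted with cold acetonitrile/methanol containing 0.1% formic acid and centrifuged. Compounds were present at 20 µM final (sweeteners at 50 µM final). The numbers are fold changes versus plate DMSO controls, each the mean of 2 biological replicates.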
# [6] = system: Clostridium sporogenes DSM 1664; experiment: fold change of Tryptamine concentration vs plate DMSO controls (fold change (ratio)); higher = more amine produced, active = hit call of the paper (significant change in both replicates, either direction)
# How it was run: as §2
# [7] = system: Ruminococcus gnavus DSM 108212; experiment: as above
# How it was run: as §2
# Escherichia coli IAI1 [8] = experiment: fold change of Putrescine concentration vs plate DMSO controls (fold change (ratio)); higher = more amine produced, active = hit call of the paper (significant change in both replicates, either direction)
# How it was run: as §2
# [9] = system: Klebsiella aerogenes DSM 30053; experiment: as above
# How it was run: as §2
# Escherichia coli IAI1 [10] = experiment: fold change of Cadaverine concentration vs plate DMSO controls (fold change (ratio)); higher = more amine produced, active = hit call of the paper (significant change in both replicates, either direction)
# How it was run: as §2
# [11] = system: Klebsiella aerogenes DSM 30053; experiment: as above
# How it was run: as §2
# [12] = system: Ruminococcus gnavus DSM 108212; experiment: fold change of 2-Phenylethylamine concentration vs plate DMSO controls (fold change (ratio)); higher = more amine produced, active = hit call of the paper (significant change in both replicates, either direction)
# How it was run: as §2
SMILES,growth [1],growth (Escherichia coli IAI1 [2]),growth [3],growth [4],fold change of Histamine concentration [5],fold change of Tryptamine concentration [6],fold change of Tryptamine concentration [7],fold change of Putrescine concentration (Escherichia coli IAI1 [8]),fold change of Putrescine concentration [9],fold change of Cadaverine concentration (Escherichia coli IAI1 [10]),fold change of Cadaverine concentration [11],fold change of 2-Phenylethylamine concentration [12]
C[C@H]1O[C@@H](O[C@H]2[C@@H](O)C[C@H](O[C@H]3[C@@H](O)C[C@H](O[C@H]4CC[C@@]5(C)[C@H](CC[C@@H]6[C@@H]5C[C@@H](O)[C@]5(C)[C@@H](C7=CC(=O)OC7)CC[C@]65O)C4)O[C@@H]3C)O[C@@H]2C)C[C@H](O)[C@@H]1O [Digoxin] (20 µM),1.14,0.971,0.995,0.945,1.05 (inactive),1 (inactive),1.02 (inactive),1.01 (inactive),0.999 (inactive),0.992 (inactive),0.991 (inactive),1.03 (inactive)
Nc1nc(N)nc(-c2cc(Cl)ccc2Cl)n1 [Irsogladine maleate] (20 µM),1.07,1.02,0.961,1.02,0.989 (inactive),0.978 (inactive),0.959 (inactive),1.04 (inactive),0.998 (inactive),1.06 (inactive),0.997 (inactive),0.921 (inactive)
CCN(CC)CCc1nc(-c2ccccc2)no1 [Oxolamine citrate salt] (20 µM),1.13,0.976,0.968,1.01,1.04 (inactive),1.04 (inactive),1.03 (inactive),0.967 (inactive),1.01 (inactive),1.02 (inactive),0.987 (inactive),1.03 (inactive)
C#C[C@]1(O)CC[C@H]2[C@@H]3[C@H](C)CC4=C(CCC(=O)C4)[C@H]3CC[C@@]21C [Tibolone] (20 µM),1.01,0.989,1.04,0.931,1.03 (inactive),1.05 (inactive),1.04 (inactive),1.03 (inactive),1.02 (inactive),0.994 (inactive),1.01 (inactive),1.02 (inactive)
OC[C@H]1O[C@@H](n2cnc3cncnc32)[C@H](O)[C@@H]1O [Nebularine] (20 µM),0.985,0.971,1.01,0.831,0.982 (inactive),0.874 (inactive),0.943 (inactive),0.795 (inactive),1.01 (inactive),0.943 (inactive),0.998 (inactive),0.946 (inactive)
C[C@H]1[C@@H](O)O[C@@H]2O[C@@]3(C)CC[C@H]4[C@H](C)CC[C@@H]1[C@@]24OO3 [Artenimol] (20 µM),1.03,1.03,0.982,1.04,1.01 (inactive),0.991 (inactive),1.01 (inactive),1.02 (inactive),1.01 (inactive),1.02 (inactive),1.01 (inactive),0.965 (inactive)
CCCC1C(=O)N2C(N(C)C)=Nc3ccc(C)cc3N2C1=O (centres undefined) [Azapropazone] (20 µM),1.1,1,0.964,1.01,1.08 (inactive),1.09 (inactive),0.961 (inactive),0.996 (inactive),1 (inactive),0.997 (inactive),0.978 (inactive),0.91 (inactive)
NC[C@H]1O[C@H](O[C@H]2[C@H](O)[C@@H](O[C@H]3O[C@H](CO)[C@@H](O)[C@H](N)[C@H]3O)[C@H](N)C[C@@H]2N)[C@H](N)[C@@H](O)[C@@H]1O [Kanamycin B] (20 µM),1.05,0.89,0.765,0.976,0.723 (active),0.998 (inactive),0.923 (inactive),0.882 (inactive),1 (inactive),1.08 (inactive),0.978 (inactive),0.945 (inactive)
CC(=O)N[C@@H](CCC(N)=O)C(=O)O [Acetyl-L-glutamine] (20 µM),1.04,0.982,0.977,1.12,1.03 (inactive),0.997 (inactive),1.02 (inactive),0.98 (inactive),1 (inactive),0.977 (inactive),0.99 (inactive),1.05 (inactive)
N#C/C(=C1/SCC(c2ccccc2Cl)S1)n1ccnc1 (centres undefined) [Lanoconazole] (20 µM),0.991,0.983,1,1.1,0.945 (inactive),0.98 (inactive),0.982 (inactive),1.04 (inactive),1.01 (inactive),1.01 (inactive),1 (inactive),0.949 (inactive)
CN(c1nccc(=O)[nH]1)C1CCN(c2nc3ccccc3n2Cc2ccc(F)cc2)CC1 [Mizolastine] (20 µM),1.22,1.02,1.04,1.24,1.03 (inactive),0.967 (inactive),0.973 (inactive),0.986 (inactive),0.991 (inactive),0.977 (inactive),0.982 (inactive),0.967 (inactive)
CN(Cc1cnc2nc(N)nc(N)c2n1)c1ccc(C(=O)N[C@@H](CCC(=O)O)C(=O)O)cc1 [Amethopterin] (20 µM),1.08,1.02,1.09,1.42,0.922 (inactive),0.975 (inactive),0.892 (inactive),1 (inactive),1 (inactive),1 (inactive),1.02 (inactive),0.832 (inactive)
CCOC(=O)CC(=O)N1CCSC1COc1ccccc1OC (centres undefined) [Moguisteine] (20 µM),0.961,0.997,1.02,0.951,1.02 (inactive),1.06 (inactive),0.978 (inactive),0.997 (inactive),1.01 (inactive),1 (inactive),0.987 (inactive),0.994 (inactive)
CCOC(=O)c1c(N)sc2c1CCN(Cc1ccccc1)C2 [Tinoridine hydrochloride] (20 µM),1.15,0.977,0.967,1.14,1.03 (inactive),0.982 (inactive),0.922 (inactive),1.01 (inactive),1 (inactive),0.954 (inactive),0.976 (inactive),0.875 (inactive)
COCCc1ccc(OCC(O)CNC(C)C)cc1 (stereo not drawn) [Metoprolol-(+)-tartrate salt] (20 µM),1.01,1.03,1.03,1.05,0.856 (inactive),1.02 (inactive),1.03 (inactive),0.998 (inactive),0.955 (inactive),1.02 (inactive),1 (inactive),0.995 (inactive)
CN1CCC[C@@H]1CCO[C@](C)(c1ccccc1)c1ccc(Cl)cc1 [Clemastine fumarate] (20 µM),1.2,1.02,1.09,0.749,0.843 (inactive),1 (inactive),0.851 (inactive),1.06 (inactive),0.975 (inactive),1.12 (inactive),1.03 (inactive),0.886 (inactive)
CO/N=C1\CN(c2nc3c(cc2F)c(=O)c(C(=O)O)cn3C2CC2)CC1CN (centres undefined) [Gemifloxacin mesylate] (20 µM),0.00381,0.0388,0.126,0.376,0.0873 (active),0.0398 (active),0.148 (active),0.735 (inactive),0.66 (inactive),0.223 (active),0.992 (inactive),0.159 (active)
CCC(NC(C)C)C(O)c1ccc(O)c2[nH]c(=O)ccc12 (centres undefined) [Procaterol hydrochloride] (20 µM),1.07,1.02,1.03,1.02,1.01 (inactive),1.02 (inactive),1.1 (inactive),0.978 (inactive),0.949 (inactive),0.922 (inactive),1.06 (inactive),1.14 (inactive)
O=C1CN2Cc3c(ccc(Cl)c3Cl)N=C2N1 [Anagrelide] (20 µM),0.955,1.11,1.05,1.14,0.845 (inactive),1.03 (inactive),1.02 (inactive),1.05 (inactive),0.986 (inactive),1.16 (inactive),1.01 (inactive),0.962 (inactive)
COC(=O)C1=C(C#N)NC(C)=C(C(=O)OC(C)C)C1c1cccc([N+](=O)[O-])c1 (centres undefined) [Nilvadipine] (20 µM),1.01,1.18,0.953,0.932,0.971 (inactive),1.1 (inactive),1.24 (inactive),1.15 (inactive),0.936 (inactive),1.03 (inactive),1.02 (inactive),1.44 (active)
OC[C@H]1O[C@H](O[C@H]2[C@H](O)[C@@H](O)[C@H](O)O[C@@H]2CO)[C@H](O)[C@@H](O)[C@@H]1O [Maltose] (50 µM),1,1.03,1.03,1,0.966 (inactive),0.991 (inactive),0.984 (inactive),1.02 (inactive),0.996 (inactive),1.06 (inactive),0.999 (inactive),1.01 (inactive)
OC(Cn1cncn1)(Cn1cncn1)c1ccc(F)cc1F [Fluconazole] (20 µM),0.908,0.984,1.01,1.04,0.956 (inactive),1.05 (inactive),1.01 (inactive),0.989 (inactive),1.01 (inactive),1.01 (inactive),1.02 (inactive),0.959 (inactive)
